Bioassay records from PubChem.
Sampled rows, rich in hits. Any-hit rate of the full collection: about 3.5%.
FBW7 activator = human FBW7 E3 ligase activation, primary screen | Q969H0 | AID 1259310 | AlphaScreen FBW7–phospho-cyclin E peptide binding, activator screen | normalized activity (activation), % at 26.1 µM | 650,000 tested, 0.13% active; in the data active means normalized activity above about 1.9%;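 further: purified mutant Fbw7 with reduced substrate affinity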
TEAD-YAP block = TEAD-YAP interaction inhibition; HEK-TIYL cells, TEAD-Gal4/YAP UAS-luciferase luminescence; inhibition, % at 9.12 µM; 640,000 tested, 1.4% active; AID 1259422; in the data active means inhibition above about 32%;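 further: 0% = median of test compound wells and 100% = reference inhibitor wells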
MITF primary = blocks human microphthalmia-associated transcription factor; AlphaScreen MITF homodimerization, bead proximity signal; inhibition, % at 2.6 µM; AID 1259374; 650,000 tested, 0.91% active; O75030; in the data active means inhibition above about 50%;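 further: 0% = vehicle wells with protein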
GPR151 activ = activators of human GPR151; Q8TDV0; activation, % at 11.2 µM; 650,000 tested, 1% active; PathHunter beta-arrestin GPR151 cells, luminescence; in the data active means activation above about 4.9%;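 further: 0% = median of compound wells and 100% = cells with positive control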
GPR151 confirm = confirmation of human GPR151 activators; 6,700 tested, under 10 active; activation, % at 11.2 µM; GPR151 PathHunter beta-arrestin cells, luminescence, 90 min; % of EA-reagent control over plate median; shares compounds with GPR151 activ;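 active means mean percent activation across replicates above the confirmation screen cutoff of 4.91%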
GPR119 counter = activates human GPR119 in a GPR151 counter-screen; shares compounds with GPR151 activ; GPR119 PathHunter beta-arrestin cells, luminescence, 90 min; 0 = compound-well median, 100 = enzyme-acceptor control; activation, % at 11.2 µM; 6,700 tested, 0.3% active; AID 1508611;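 active means mean percent activation in the counterscreen above 29.09%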;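 further: counterscreen on off-target GPR119 to flag nonselective hits from the GPR151 activator screen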
Target sequence (Q8TDV5 whole entry, looked up): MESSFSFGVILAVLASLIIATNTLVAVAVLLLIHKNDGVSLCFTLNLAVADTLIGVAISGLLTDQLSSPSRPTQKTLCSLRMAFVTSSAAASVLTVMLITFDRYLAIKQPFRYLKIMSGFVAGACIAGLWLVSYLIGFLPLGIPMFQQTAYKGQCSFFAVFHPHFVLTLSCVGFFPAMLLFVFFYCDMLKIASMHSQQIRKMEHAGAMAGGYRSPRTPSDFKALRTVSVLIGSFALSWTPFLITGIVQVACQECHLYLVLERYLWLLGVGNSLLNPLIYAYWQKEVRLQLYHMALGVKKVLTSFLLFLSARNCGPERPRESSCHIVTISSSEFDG
* = called active by the depositor; . = no result shown.

SMILES	FBW7 activator	TEAD-YAP block	MITF primary	GPR151 activ	GPR151 confirm	GPR119 counter
CCCCCNS(=O)(=O)c1cc(C(=O)O)ccc1F	0	-11	0	0	.	.
COc1ccc(/C(N)=N/OC(=O)c2cc(Cl)ccc2OC)cc1	0	7	7	6.8*	0	-1
COc1ccc2nc(NC(=O)C34CCC(C)(C(=O)C3)C4(C)C)sc2c1 (stereo not drawn)	0	-11	-4	9.1*	0	-9
N#CCCN(C(=O)COC(=O)c1ccc(Cl)cc1N)c1ccccc1	0	-1	-4	1	.	.
C=Cc1ccc(Cn2c(C)c(CNCCC3=CCCCC3)c(C(=O)O)c2C)cc1	0	-2	16	6.3*	-1	-9
CCCCc1nnc2sc(NC(=O)c3ccc(F)cc3)nn12	0	1	-11	5.6*	0	-7
O=c1nc(SCc2c(F)cccc2Cl)c2c(n1CCCO)CCCC2	0	-14	6	5.1*	0	-9
O=C(CN1C(=O)C2(SCC(=O)N2c2ccc(F)c(F)c2)c2ccccc21)NCCc1ccccc1 (stereo not drawn)	0	-1	7	5.4*	0	-7
COc1cc(C(=O)N2CCN(Cc3ccccc3F)CC2)cc(OC)c1OC	0	13	18	0	.	.
Cc1cc(C)cc(NC(=O)COc2cccc(C)c2)c1	0	5	-17	6.3*	-1	2
Cc1c(Cl)cccc1-c1ccc(C(=O)NCc2ccco2)o1	0	-13	17	-3	.	.
O=C1c2ccccc2C(=O)N1CCOc1ccc(Br)cn1	0	-2	-3	6.0*	0	0
CS(=O)(=O)Oc1ccc(Cl)cc1/C=C1/N=C(c2cccs2)OC1=O	0	-6	2	5.3*	1	-3
Cc1ccc(-n2c(C)c3c(C)nnc(C)c3c2C)cc1N	0	-5	-4	5.3*	1	-3
O=C(CN1CCCCC1)Nc1cc(C(F)(F)F)ccc1Cl	0	4	1	7.0*	0	2
COc1ccc(C(=O)N/N=C/c2ccco2)cc1	0	-32	21	6.9*	0	-7
CCN1CCN(C(=O)Cn2ncc3ccccc32)CC1	0	-3	3	-1	.	.
Cc1cccc(S(=O)(=O)N2CCN(Cc3ccccc3)CC2)c1	0	0	14	0	.	.
Cc1cc(C)c(-n2c(O)c(/C=C3\C=CC=N3)c(=O)[nH]c2=O)c(C)c1	0	46*	1	7.3*	1	7
Cc1cccc(C)c1NC(=O)c1nc(S(C)(=O)=O)ncc1Cl	0	-25	-15	0	.	.
CCOc1ccc(C2C=C(c3ccc(F)cc3)Nc3nnnn32)cc1 (stereo not drawn)	0	-16	-14	3	.	.
COc1cc(CN2CCN(S(=O)(=O)c3ccc(F)cc3)CC2)cc(OC)c1O	0	5	39	1	.	.
CCN(CC)c1ccc(C(=O)NCCc2ccccc2)cc1	0	-47	6	7.0*	0	7
O=C1Nc2ccccc2O/C1=C\c1c(F)cccc1Cl	1	7	6	-1	.	.
Cc1ccc(C2N=C(N)Nc3nc4ccccc4n32)o1 (stereo not drawn)	0	-1	7	0	.	.
SMILES	FBW7 activator	TEAD-YAP block	MITF primary	GPR151 activ	GPR151 confirm	GPR119 counter
COc1ccc(-c2noc(CC(=O)Nc3ccc(C(C)C)cc3)n2)cc1	0	-6	2	6.0*	1	2
CCOC(=O)c1c(NC(=O)c2cccc(OC)c2)sc(C(=O)Nc2ccccc2F)c1C	0	-3	3	0	.	.
Nc1nnnn1/N=C\C=C\c1ccccc1	0	-17	10	9.2*	-1	-6
Cc1nc(NC2CCCCCC2)c2c3c(sc2n1)CCCC3	0	-4	1	-1	.	.
O=C1N(C2Cc3ccccc3C2)C[C@@H]2C[C@@H](c3cccc(-n4cccn4)c3)N3CCC[C@@]123	0	1	-6	6.3*	1	1
COc1ccc(NC(=O)COc2cccc(C)c2)c([N+](=O)[O-])c1	0	-33	21	6.9*	0	11
COc1ccc(OC)c(C2NC(C(=O)O)C3C(=O)N(c4ccccc4)C(=O)C23)c1 (stereo not drawn)	0	-9	-7	5.2*	0	7
COc1ccc(OC(C)C(=O)Nc2cc(C)ccc2C)cc1 (stereo not drawn)	0	9	-3	5.0*	2	1
O=[N+]([O-])c1ccc(Cl)c2c1C1C=CCC1C(c1ccccn1)N2 (stereo not drawn)	-1	-5	9	5.1*	0	10
CC(=O)N1CCN(c2ccc(Nc3cc(C)ccn3)nn2)CC1	-1	5	38	-1	.	.
O=C(CSc1nnc(-c2cccs2)o1)c1c[nH]c2ccccc12	0	-8	-3	1	.	.
CC(=O)N(C1=C(N2CCOCC2)C(=O)c2ccccc2C1=O)c1cccc(Cl)c1	-1	13	6	-3	.	.
Cc1cc(C)c(C(=O)/C=C/c2ccncc2)c(=O)[nH]1	0	32	-13	0	.	.
CCc1cc(N2CCCC2)n2nc3nc(C)cc(C)c3c2n1	1	3	-1	0	.	.
O=C(O)C1C(C(=O)Nc2ccc(Cl)cc2)C2C=CC1C21CC1 (stereo not drawn)	1	-13	18	-1	.	.
CC(=O)Nc1cc(C(=O)NCc2ccc(F)cc2)ccc1Nc1cccc(Cl)c1	1	8	16	-1	.	.
CCOc1ccc(-n2c(C)nc3cc(C(=O)NCc4ccc(C)cc4)ccc32)cc1	0	-5	-2	5.3*	0	7
Cc1ccc(N(CC(=O)N2CCCCCC2)S(=O)(=O)c2ccccc2)cc1C	0	0	-3	5.8*	1	14
N#Cc1ccc(NC(=O)COC(=O)c2ccccn2)cc1	-1	4	9	1	.	.
CCCc1cc(C(=O)Nc2ccc(OC)cc2OC)no1	0	-18	-1	17*	0	-4
CC1(C)Cc2ccccc2/C(=C/C(=O)Nc2ccccc2)N1	0	-16	16	2	.	.
COc1ccc(OC)c(NC(=S)NCC(c2cccnc2)N(C)C)c1 (stereo not drawn)	0	0	7	1	.	.
CC1=C(C)SC(=C(C#N)c2nnc(N3CCOCC3)n2-c2ccccc2)S1	0	6	-1	5.4*	0	-2
COCCCNS(=O)(=O)c1ccc2[nH]c(=O)[nH]c2c1	0	-6	-3	6.0*	1	16
O=C(NC12CC3CC(CC(C3)C1)C2)c1cccs1	0	-1	-4	0	.	.
CC(=O)Nc1ccc(N2COc3ccc(C(C)(C)C)cc3C2)cc1	0	0	9	0	.	.
